Compound activity from PubChem BioAssay.
An excerpt weighted towards active compounds, which were near 3% of everything screened.
SENP8 block-1 – blocks the human protease SENP8. purified SENP8, Z-RLRGG-aminoluciferin cleavage, luminescence. inhibition, % at 10 µM. 330,000 tested, 1.2% active; in the data active = inhibition above about 50%
Target sequence (Q96LD8 whole entry, looked up): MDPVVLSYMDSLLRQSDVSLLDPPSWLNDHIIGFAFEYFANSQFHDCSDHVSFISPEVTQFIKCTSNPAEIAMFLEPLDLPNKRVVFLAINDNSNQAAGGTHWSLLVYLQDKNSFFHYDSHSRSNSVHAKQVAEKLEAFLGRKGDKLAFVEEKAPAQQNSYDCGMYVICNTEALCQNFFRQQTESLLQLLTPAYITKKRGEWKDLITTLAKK
PPC-1+TRAIL kill – kills PPC-1 cancer cells in the presence of TRAIL. PPC-1 cells + TRAIL, ATPLite viability luminescence. cell killing (% activity), % at 4 µM or 5 µM. 220,000 tested, 0.41% active;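 active = cell killing above 50% in the first pass at 4 µM, then a duplicate retest at 5 µM averaging 50% or more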;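 note: plate controls were cells with TRAIL plus DMSO for no effect and medium-only wells lacking cells for full effect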
TRAIL sens C8 – sensitizes caspase-8 expressing cells to TRAIL. NB7+C8 cells + TRAIL, ATPlite viability luminescence. inhibition (viability loss, TRAIL sensitization), % at 10 µM. 360,000 tested, 1% active. AID 624354;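 active = compounds causing at least 50% loss of cell viability in the single-dose screen, relative to plate controls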
SENP6 block – blocks the human protease SENP6 | Recombinant SENP6 catalytic domain, aminoluciferin luminescence | inhibition, % at 10 µM | 330,000 tested, 1.8% active | Q9GZR1;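 active = inhibition above about 50% at the single tested dose, limit read from the data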;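 note: plate controls were DMSO wells with enzyme for no effect and DMSO wells lacking enzyme for full effect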
Target sequence (Q9GZR1 628-1112 limits assumed): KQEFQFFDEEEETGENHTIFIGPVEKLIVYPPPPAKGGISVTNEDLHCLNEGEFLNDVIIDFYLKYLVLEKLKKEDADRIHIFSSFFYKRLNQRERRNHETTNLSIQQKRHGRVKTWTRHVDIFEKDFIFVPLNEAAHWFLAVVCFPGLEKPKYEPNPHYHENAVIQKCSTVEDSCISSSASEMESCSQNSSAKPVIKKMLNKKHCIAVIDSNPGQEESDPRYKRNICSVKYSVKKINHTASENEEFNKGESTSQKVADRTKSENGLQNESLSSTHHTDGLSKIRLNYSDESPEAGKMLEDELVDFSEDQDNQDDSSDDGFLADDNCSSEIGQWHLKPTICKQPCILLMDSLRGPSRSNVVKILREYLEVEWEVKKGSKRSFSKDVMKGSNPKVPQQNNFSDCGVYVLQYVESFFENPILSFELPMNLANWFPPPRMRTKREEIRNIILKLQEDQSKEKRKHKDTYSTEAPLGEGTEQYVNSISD
SENP7 inh – inhibitors of human SENP7 protease; recombinant SENP7, Z-RLRGG-aminoluciferin luminescence, 40 min; inhibition, % at 5 µM; AID 434973; 330,000 tested, 1.5% active; Q9BQF6;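 active = inhibition above about 50% at the single test dose, limit read from the data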;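 note: plate controls were DMSO with enzyme for no effect and no enzyme buffer wells for full effect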
SENP8 block-2 – blocks human SENP8 cleavage of Nedd8 substrate; Q96LD8; recombinant SENP8, Nedd8 substrate fluorescence; inhibition, % at 20 µM; 360,000 tested, 0.64% active; AID 602440; in the data active = inhibition mostly above about 40%, no sharp cut-off; inactive = mostly below about 27%
PPC1 cytotox – PPC-1 cell cytotoxicity; 1,200 tested, 50% active; cytotoxicity, % at 5 µM; shares compounds with PPC-1+TRAIL kill; PPC-1 viability, ATPlite luminescence, overnight; AID 1447;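 active = reconfirmed compounds whose average cytotoxicity reaches 50% or more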;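 note: 0% = DMSO-treated cells and 100% = wells holding medium but no cells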
Active calls of the source: *; . = not tested or not shown.

SMILES	SENP8 block-1	PPC-1+TRAIL kill	TRAIL sens C8	SENP6 block	SENP7 inh	SENP8 block-2	PPC1 cytotox
COc1cc(OC)cc(C(=O)NNC(=O)CNC(=O)c2cccs2)c1	-2.9	.	-32.5	-16.7	4.8	11.8	.
COC(=O)c1ccc(CC2(C)C(=O)Nc3ccc(-c4cccc(C(F)(F)F)c4)cc32)o1 (stereo unspecified)	.	.	-11.4	.	.	11.4	.
CC(C)(C)OC(=O)N1CCC(C(=O)Nc2cccc(C(=O)N3CCCCC3)c2)CC1	.	.	-20.3	.	.	-2.4	.
COCCNC(=O)Cn1ccc2cc(S(=O)(=O)N3CCCCCC3)ccc21	4.1	.	-3.3	-8.0	3.9	6.0	.
COCCCNc1ccn2nc(-c3cccc(Cl)c3)cc2n1	.	.	18.7	.	.	-489.0	.
O=C(CSc1ccc(Cl)cc1)N1CCOCC1	2.5	0.9	-4.0	-8.8	2.6	17.4	4.7
O=C(Cn1ccc2ccccc2c1=O)NCC(=O)N1CCN(c2ccc(F)cc2)CC1	-5.2	.	7.1	-8.4	0.3	-7.1	.
O=C(Nc1cccc(Oc2c(F)c(F)c(F)c(F)c2F)c1)N1C[C@@H]2C[C@@H](C1)c1cccc(=O)n1C2	-5.3	-17.3	-7.8	-22.3	-2.5	7.6	.
Nc1c(C(=O)Nc2ccc(Cl)c(C(=O)O)c2)sc2nc3c(cc12)CCCC3	-9.8	.	20.6	-10.3	-4.9	-389.0	.
O=C1C=C(NCCN2CCOCC2)C(=O)c2cnccc21	.	65.2*	.	.	.	.	66.6*
CCc1cc(C(=O)OCC(=O)NCCc2ccccc2)sc1C	.	.	2.2	.	.	9.0	.
O=C1C(Nc2ccc(O)cc2)=C/C(=N/S(=O)(=O)c2cccs2)c2ccccc21	.	73.0*	96.3*	.	.	82.6*	73.6*
CCCCCCCCCn1c2c(c(=N)c3c1CCC3)CCCC2	-1.4	48.5	30.6	-6.6	7.4	10.7	49.8
CCC(=O)Nc1nonc1-c1nc2ccccc2n1CC(C)C	-0.3	-8.1	12.5	-3.6	-3.7	-438.3	-13.2
CCCCCCCCC[n+]1cccc2c3ccccc3ccc21	-12.1	29.5	62.1*	-15.7	10.2	-476.9	32.4
O=C(Nc1ccc2[nH]c(=O)[nH]c2c1)Nc1ccc(F)cc1F	-9.1	4.6	0.2	-10.8	-2.2	-1.2	.
CN(C)CCN(C)C1CN(Cc2ccc(F)cc2)S(=O)(=O)C1 (stereo unspecified)	.	.	2.1	.	.	9.5	.
COC(=O)c1ccc(NC(=O)CN(C)S(=O)(=O)c2ccc(OC)c(C)c2)cc1	-6.0	-9.6	-8.3	-3.0	10.0	10.8	-1.8
O=C(Cc1noc2ccccc12)Nc1ccc2ccccc2c1	-3.7	6.2	9.2	-6.2	-8.5	10.1	.
CCOc1ccc(-c2cc(C(=O)N3CCN(C)CC3)c3ccccc3n2)cc1	-0.8	72.0*	74.7*	0.4	4.3	-370.3	67.3*
CCN(C[C@H]1N[C@@](C)(C(=O)OC)[C@H]2C(=O)N(C)C(=O)[C@@H]12)S(=O)(=O)c1ccc(OC)cc1	2.0	.	1.7	2.8	-4.8	16.0	.
O=C(Nc1ccc2[nH]ccc2c1)c1ccc(F)cc1	2.1	84.2*	87.7*	13.8	21.0	8.4	84.1*
Cc1ccc(-c2cc(C(=O)NCc3cccs3)no2)cc1	-15.8	15.4	-25.6	-12.7	-10.4	11.8	17.4
CC1CCCCN1C(=O)C1CCN(c2nc(-c3ccccc3)nc3c2CCC3)CC1 (stereo unspecified)	0.3	.	3.5	4.7	-4.7	-17.7	.
Cc1nn(C)cc1/C=C/C(=O)c1cccs1	-10.4	23.4	38.3	0.0	-7.3	-40.9	6.1
SMILES	SENP8 block-1	PPC-1+TRAIL kill	TRAIL sens C8	SENP6 block	SENP7 inh	SENP8 block-2	PPC1 cytotox
CC1(C)NC(=O)N(CC(=O)OCC(=O)NC(=O)c2ccccc2)C1=O	-5.9	.	-4.7	-0.9	-7.6	10.9	.
c1ccc2c(C3=NNC(=NC4CCCCC4)SC3)c[nH]c2c1	-9.7	-1.3	3.0	4.9	5.1	-4.0	.
CCOC(=O)c1sc(NC(=O)c2ccc(OC)cc2)nc1C	3.9	6.1	8.9	-2.0	49.7	-63.3	.
Cc1cccc(-n2cccc2)c1C#N	1.8	17.9	-3.4	-6.5	3.8	1.9	8.9
COC(=O)[C@H]1C[C@@]2(O)CN(S(=O)(=O)c3ccc(C)cc3)C[C@@]2(OC(=O)NCC2CCCCC2)C[C@H]1C(=O)OC	.	.	13.8	.	.	11.2	.
C/C(=N\NC(=O)c1ccc(Cl)cc1)c1ccc(Br)s1	-4.9	4.1	21.2	-23.3	-0.6	19.8	.
C(=N\Nc1nc2ccccc2[nH]1)/c1ccccn1	.	79.0*	91.5*	.	.	12.6	80.4*
COc1ccc(-n2nc3cc(C)c(NC(C)=O)cc3n2)cc1	1.6	64.0*	73.6*	24.3	25.9	-381.8	60.2*
CCOC(=O)CC1C(=O)NCCN1c1nc2ccc(C)cn2c(=O)c1/C=C1\SC(=S)N(C(C)CC)C1=O (stereo unspecified)	6.2	35.5	.	-9.9	-0.5	.	.
CCc1ccc(NC(=O)c2cnn(-c3ccccc3)c2C2CCNCC2)cc1	-4.2	22.1	0.2	-4.8	2.0	12.6	.
O=C(NCCc1ccccc1)C(c1ccc(F)cc1)N(C(=O)c1csnn1)C1CC1 (stereo unspecified)	-2.9	.	-10.2	-0.6	8.4	2.8	.
CCCCCCCc1ccc(-c2ccc(O)cc2)nc1	3.1	-1.0	24.4	-3.1	0.0	-0.8	.
CC(C)NC(=O)COC(=O)c1cc(F)c(F)cc1Cl	-11.0	9.5	0.2	-12.9	-3.5	14.5	14.6
CCCOc1ccc(C2(C(=O)O)CCCC2)cc1	0.7	11.2	-10.0	4.5	-4.9	13.9	13.2
COc1ccc(Cl)cc1NC(=O)CN(C)C(=O)CN1C(=O)NC(C)(c2ccc3ccccc3c2)C1=O (stereo unspecified)	.	.	24.8	.	.	4.7	.
CC1(C)OC2C(CO)OC(n3cnc4c(=S)nc(N)[nH]c43)C2O1 (stereo unspecified)	.	.	11.0	.	.	-23.5	.
Cc1ccc(-c2c(C)sc(=NC(=O)c3ccco3)n2C)cc1	-0.8	39.0	65.0*	4.9	-2.9	-293.0	35.8
CCN(C(=O)COC(=O)C(c1ccccc1)c1ccccc1)c1c(N)n(Cc2ccccc2)c(=O)[nH]c1=O	.	.	-12.1	.	.	-2.2	.
CCOC(=O)COc1ccc2c3c(c(=O)oc2c1C)CCC3	-2.8	7.6	0.7	-14.7	-5.4	-42.0	13.8
COc1ccc(OCC(=O)N/N=C(\CCC(=O)O)c2cccs2)cc1	-3.2	14.4	0.4	4.0	4.5	26.0	10.1
COc1cccc(-c2cc3nc(C)c(C)c(N4CCN(C(=O)c5ccoc5)CC4)n3n2)c1	.	.	14.8	.	.	-329.5	.
Cc1nc2ccc(NC(=O)Cc3ccsc3)cc2s1	-8.5	7.5	22.4	-4.2	0.3	18.3	10.2
CCCN(CC(=O)Nc1ccccc1OC)C(=O)Cn1c(=O)oc2ccccc21	.	.	-4.5	.	.	-1.8	.
O=[N+]([O-])c1ccc(Sc2cccc[n+]2[O-])c2nonc12	.	34.1	19.1	.	.	15.0	30.9
N#CCc1nc(CSc2nc3ccccc3s2)cs1	4.7	-14.7	28.7	19.7	5.8	-14.0	-31.5
